Data from PubChem BioAssay (NCATS).
Results filed as inconclusive are left out. The source made the active and inactive calls. Unless noted, calls come from the whole dose curve; as a rule, active = well fitted curve in the direction sought with a large enough effect; inconclusive = small, poorly fitted or top-dose-only effect, or another doubt; inactive = no such curve, though single readings can be large; an effect the other way counts as inactive or inconclusive.

Tests used:
[1] = biological target: Rap guanine nucleotide exchange factor 3 (Homo sapiens) (UniProt O95398); experiment: Confirmatory qHTS for agonist of cAMP-regulated guanine nucleotide exchange factor 3 (EPAC1) (AID 1645881);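 note: EPAC1 catalysed release of BODIPY-GDP from Rap1B seen as fluorescence loss; 100% = effect of cAMP agonist control; nearly all actives have a fitted effect of over 75% in size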
Rap guanine nucleotide exchange factor 3 (Homo sapiens), sequence (O95398 whole entry, looked up): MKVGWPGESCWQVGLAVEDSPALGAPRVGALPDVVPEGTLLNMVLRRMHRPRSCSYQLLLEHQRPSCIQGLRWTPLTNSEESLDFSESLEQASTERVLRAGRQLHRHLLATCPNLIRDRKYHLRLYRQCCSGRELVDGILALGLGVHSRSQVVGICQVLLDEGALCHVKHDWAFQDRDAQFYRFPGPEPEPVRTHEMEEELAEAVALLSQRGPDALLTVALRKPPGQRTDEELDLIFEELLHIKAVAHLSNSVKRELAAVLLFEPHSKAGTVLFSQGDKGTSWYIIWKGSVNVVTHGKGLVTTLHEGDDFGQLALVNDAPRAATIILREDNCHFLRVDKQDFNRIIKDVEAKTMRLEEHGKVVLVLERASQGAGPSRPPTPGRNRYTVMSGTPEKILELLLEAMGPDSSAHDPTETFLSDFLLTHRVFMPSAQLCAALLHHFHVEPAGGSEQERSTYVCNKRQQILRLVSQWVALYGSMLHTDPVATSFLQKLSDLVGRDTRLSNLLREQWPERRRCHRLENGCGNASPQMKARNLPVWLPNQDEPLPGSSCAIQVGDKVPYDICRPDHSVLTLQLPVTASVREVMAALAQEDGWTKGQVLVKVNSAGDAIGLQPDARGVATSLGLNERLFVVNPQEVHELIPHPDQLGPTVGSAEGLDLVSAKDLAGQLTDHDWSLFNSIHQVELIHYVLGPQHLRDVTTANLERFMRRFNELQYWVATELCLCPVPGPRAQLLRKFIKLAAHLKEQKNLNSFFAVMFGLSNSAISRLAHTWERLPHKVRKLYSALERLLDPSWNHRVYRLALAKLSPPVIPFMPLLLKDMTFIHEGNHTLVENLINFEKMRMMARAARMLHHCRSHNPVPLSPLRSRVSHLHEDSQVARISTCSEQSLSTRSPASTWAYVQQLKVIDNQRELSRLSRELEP

[2] = biological target: Rap guanine nucleotide exchange factor 4 (Homo sapiens) (UniProt Q8WZA2); experiment: Confirmatory qHTS for agonist of cAMP-regulated guanine nucleotide exchange factor 4 (EPAC2) (AID 1645884);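 note: nucleotide exchange releases bodipy-GDP from Rap1 and this lowers its fluorescence; % is set by controls: 0 for no effect and ±100 for the full control effect; nearly all actives have a fitted effect of over 65% in size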
Rap guanine nucleotide exchange factor 4 (Homo sapiens), sequence (Q8WZA2 whole entry, looked up): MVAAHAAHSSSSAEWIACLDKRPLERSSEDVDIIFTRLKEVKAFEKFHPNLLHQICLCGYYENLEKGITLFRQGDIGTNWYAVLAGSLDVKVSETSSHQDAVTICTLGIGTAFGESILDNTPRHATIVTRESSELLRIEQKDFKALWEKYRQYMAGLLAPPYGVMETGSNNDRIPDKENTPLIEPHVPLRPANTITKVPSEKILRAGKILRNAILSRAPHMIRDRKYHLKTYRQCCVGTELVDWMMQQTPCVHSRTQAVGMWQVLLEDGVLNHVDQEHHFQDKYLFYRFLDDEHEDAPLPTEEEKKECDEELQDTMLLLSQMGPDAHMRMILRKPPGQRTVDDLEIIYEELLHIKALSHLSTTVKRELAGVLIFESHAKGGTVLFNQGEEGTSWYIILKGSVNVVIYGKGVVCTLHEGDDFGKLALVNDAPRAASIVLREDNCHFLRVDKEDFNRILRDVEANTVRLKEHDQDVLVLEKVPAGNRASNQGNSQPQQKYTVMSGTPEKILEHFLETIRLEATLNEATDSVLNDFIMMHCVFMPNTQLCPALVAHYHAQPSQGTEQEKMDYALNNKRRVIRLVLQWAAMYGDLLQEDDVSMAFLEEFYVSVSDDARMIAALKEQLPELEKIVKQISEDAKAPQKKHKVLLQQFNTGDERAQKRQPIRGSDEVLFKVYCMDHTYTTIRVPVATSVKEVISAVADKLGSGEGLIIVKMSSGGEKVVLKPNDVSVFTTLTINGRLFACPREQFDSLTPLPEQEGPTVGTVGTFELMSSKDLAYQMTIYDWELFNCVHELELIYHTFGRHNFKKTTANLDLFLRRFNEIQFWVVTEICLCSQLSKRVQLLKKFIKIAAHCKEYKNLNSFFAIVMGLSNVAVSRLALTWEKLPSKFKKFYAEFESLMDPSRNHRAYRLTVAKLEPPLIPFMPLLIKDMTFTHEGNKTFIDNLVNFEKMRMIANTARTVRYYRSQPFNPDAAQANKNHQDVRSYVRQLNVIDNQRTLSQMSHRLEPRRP

[3] = biological target: Rap guanine nucleotide exchange factor 4 (Homo sapiens) (UniProt Q8WZA2); experiment: Confirmatory qHTS for antagonist of cAMP-regulated guanine nucleotide exchange factor 4 (EPAC2) (AID 1645885); note: nearly all actives have a fitted effect of over 25% in size; note: potency is the fitted concentration of half-maximal effect; for activity change, negative = inhibition: % is set by controls: 0 for no effect and ±100 for the full control effect
[4] = biological target: Rap guanine nucleotide exchange factor 3 (Homo sapiens) (UniProt O95398); experiment: Counterscreen qHTS for antagonist of cAMP-regulated guanine nucleotide exchange factor 3 (EPAC1) (AID 1645888);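 note: fluorescence loss as bound BODIPY-GDP is released from Rap1B; % of control where 0% means no effect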
Outline: (§1)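 Rap1B–BODIPY-GDP (250 nM) with 50 uM GDP; compounds pin-transferred to 9.74 nM–152 uM final (activator) or from 7.32 nM upwards (inhibitor). Fluorescence Ex/Em 480/540 nm read at 5 and 30 min, then after adding cAMP or buffer, at room temperature.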

[5] = biological target: Rap guanine nucleotide exchange factor 3 (Homo sapiens) (UniProt O95398); experiment: Counterscreen qHTS for agonist of cAMP-regulated guanine nucleotide exchange factor 3 (EPAC1) (AID 1645889); note: % of control where 0% means no effect; nearly all actives have a fitted effect of over 40% in size
Outline: as §1

[6] = biological target: Glucocorticoid receptor (Homo sapiens) (UniProt P04150); experiment: GR-GFP Redistribution (AID 450;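 active = compounds whose dose series gives a full or clear partial fitted curve of increased nuclear translocation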; note: potency is the fitted concentration of half-maximal effect); details: U2OS GR-GFP nuclear translocation, laser cytometry, 2 h
Glucocorticoid receptor (Homo sapiens), sequence (P04150 whole entry, looked up): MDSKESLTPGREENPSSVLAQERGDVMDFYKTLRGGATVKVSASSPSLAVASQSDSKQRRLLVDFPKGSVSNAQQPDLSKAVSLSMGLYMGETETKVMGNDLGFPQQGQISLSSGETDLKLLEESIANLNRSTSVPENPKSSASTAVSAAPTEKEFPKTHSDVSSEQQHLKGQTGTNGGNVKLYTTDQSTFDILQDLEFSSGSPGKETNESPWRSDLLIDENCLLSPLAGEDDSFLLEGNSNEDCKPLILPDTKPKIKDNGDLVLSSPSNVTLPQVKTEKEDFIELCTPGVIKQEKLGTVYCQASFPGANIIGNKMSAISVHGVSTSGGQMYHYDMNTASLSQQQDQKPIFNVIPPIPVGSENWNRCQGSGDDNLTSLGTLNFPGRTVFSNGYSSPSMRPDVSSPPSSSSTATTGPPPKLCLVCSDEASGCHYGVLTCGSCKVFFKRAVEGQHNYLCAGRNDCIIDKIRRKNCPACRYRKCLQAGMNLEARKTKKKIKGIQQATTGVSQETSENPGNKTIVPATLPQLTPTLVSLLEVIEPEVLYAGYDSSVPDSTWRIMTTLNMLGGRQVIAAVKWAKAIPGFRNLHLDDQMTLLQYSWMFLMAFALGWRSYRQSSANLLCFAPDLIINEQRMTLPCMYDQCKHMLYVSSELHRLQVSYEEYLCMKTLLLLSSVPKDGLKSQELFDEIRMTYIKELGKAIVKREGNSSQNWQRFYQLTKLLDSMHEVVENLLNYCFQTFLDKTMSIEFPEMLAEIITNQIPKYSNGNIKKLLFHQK

[7] = biological target: Guanine nucleotide-binding protein G(i) subunit alpha-1 (Homo sapiens) (UniProt P63096); experiment: qHTS Assay for Inhibitors of RGS12 GoLoco Motif Activity (Green Fluorophore) (AID 879);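 note: 0% = labeled peptide with Gαi1 and full inhibition = labeled peptide alone without protein; negative values mean loss of peptide binding seen as reduced polarization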
Outline: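 A drop in FITC polarization marked displacement of the FITC-tagged RGS12 GoLoco peptide (10 nM) from Gαi1 (50 nM). Compounds were incubated 10 min at room temperature in Tris pH 7.5 buffer containing 150 mM NaCl, 0.1 mM GDP and 0.05% NP40; unlabeled peptide titration served as control.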

[8] = biological target: Muscarinic acetylcholine receptor M1 (Rattus norvegicus) (UniProt P08482); experiment: qHTS Assay for Antagonists of Acetylcholine Muscarinic M1 Receptor: Kinetic Measurement of Intracellular Calcium Response (AID 943);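 note: Fluo-4 calcium signal as peak divided by basal fluorescence over 4 min; series mostly up to about 35 µM; nearly all actives have a fitted effect of over 75% in size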
Muscarinic acetylcholine receptor M1 (Rattus norvegicus), sequence (P08482 whole entry, looked up): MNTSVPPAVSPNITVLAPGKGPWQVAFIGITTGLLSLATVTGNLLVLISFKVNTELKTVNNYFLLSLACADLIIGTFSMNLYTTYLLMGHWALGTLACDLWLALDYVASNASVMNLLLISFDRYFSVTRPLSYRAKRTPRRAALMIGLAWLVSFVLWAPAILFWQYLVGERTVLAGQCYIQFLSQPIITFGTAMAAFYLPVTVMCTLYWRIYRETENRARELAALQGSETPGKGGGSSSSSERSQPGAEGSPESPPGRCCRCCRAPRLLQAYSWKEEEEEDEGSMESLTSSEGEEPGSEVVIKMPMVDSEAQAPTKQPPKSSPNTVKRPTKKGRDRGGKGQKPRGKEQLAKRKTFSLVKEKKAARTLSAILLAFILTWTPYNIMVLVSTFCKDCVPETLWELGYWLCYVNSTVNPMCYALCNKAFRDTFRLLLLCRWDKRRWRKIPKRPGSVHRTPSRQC
Outline: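 Quantitative HTS in CHO-M1 (rat receptor) cells: 10 min compound exposure ahead of 100 nM carbachol, Fluo-4 fluorescence followed 4 min, value expressed as peak-to-basal ratio.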

[9] = biological target: Pyruvate kinase (Leishmania mexicana) (UniProt Q27686); experiment: qHTS Validation Assay for Inhibitors of Leishmania Mexicana Pyruvate Kinase (AID 945);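 note: 0% = DMSO only neutral control wells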
Pyruvate kinase (Leishmania mexicana), sequence (Q27686 2-499 E452W): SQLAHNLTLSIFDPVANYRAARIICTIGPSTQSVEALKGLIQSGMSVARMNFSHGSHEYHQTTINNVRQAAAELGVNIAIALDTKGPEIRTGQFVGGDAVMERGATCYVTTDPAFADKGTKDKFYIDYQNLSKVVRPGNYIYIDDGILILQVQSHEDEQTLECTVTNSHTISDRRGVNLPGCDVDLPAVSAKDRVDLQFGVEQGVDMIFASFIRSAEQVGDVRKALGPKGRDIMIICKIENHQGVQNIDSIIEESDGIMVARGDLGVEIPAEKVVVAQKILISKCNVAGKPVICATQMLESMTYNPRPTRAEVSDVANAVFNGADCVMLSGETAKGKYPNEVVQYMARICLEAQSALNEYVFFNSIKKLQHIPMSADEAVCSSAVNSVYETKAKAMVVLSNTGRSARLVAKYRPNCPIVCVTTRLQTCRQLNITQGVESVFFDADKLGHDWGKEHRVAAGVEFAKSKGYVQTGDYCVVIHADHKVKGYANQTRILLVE
Outline: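 The enzyme is a highly purified E451W mutant of LmPYK used at 0.2 nM. It converts 0.5 mM PEP and 0.1 mM ADP over 1 h at room temperature; product ATP is quantified by luciferase luminescence relative to DMSO controls.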

[10] = biological target: Pyruvate kinase PKM (Homo sapiens) (UniProt P14618); experiment: qHTS Assay for Activators of Human Muscle Pyruvate Kinase (AID 954; active = well fitted curve in the direction sought with a large enough effect, not every such curve was filed as active;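 note: 0% = uninhibited enzyme and -100% = no enzyme or full thiadiazolimine inhibition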)
Pyruvate kinase PKM (Homo sapiens), sequence (P14618 whole entry, looked up): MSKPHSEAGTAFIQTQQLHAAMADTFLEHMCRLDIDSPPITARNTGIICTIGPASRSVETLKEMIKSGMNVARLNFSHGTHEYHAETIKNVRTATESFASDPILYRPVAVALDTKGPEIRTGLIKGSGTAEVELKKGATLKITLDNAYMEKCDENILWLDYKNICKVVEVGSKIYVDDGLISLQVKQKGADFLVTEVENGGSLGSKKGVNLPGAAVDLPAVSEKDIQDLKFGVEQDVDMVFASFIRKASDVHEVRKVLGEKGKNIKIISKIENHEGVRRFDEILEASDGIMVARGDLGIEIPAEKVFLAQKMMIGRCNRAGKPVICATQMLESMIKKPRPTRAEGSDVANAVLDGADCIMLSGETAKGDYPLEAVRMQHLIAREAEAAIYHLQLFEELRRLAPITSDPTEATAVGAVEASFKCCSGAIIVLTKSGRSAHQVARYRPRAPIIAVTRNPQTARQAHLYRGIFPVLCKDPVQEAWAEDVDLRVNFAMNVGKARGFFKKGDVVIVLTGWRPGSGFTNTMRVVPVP
Outline: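 Compound pinned into substrate mix (0.5 mM PEP, 0.1 mM ADP), then 0.1 nM PKM2 added; 1 h, RT. Stop/detection luciferase reagent added, luminescence read. Normalized to no-inhibition and no-enzyme or reference-inhibitor controls.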

[11] = biological target: Alpha-galactosidase A (Homo sapiens) (UniProt P06280); experiment: Counterscreen for Glucocerebrosidase Inhibitors: qHTS Assay for Human alpha-Galactosidase at pH 4.5 (AID 992); note: 0% is about no effect
Alpha-galactosidase A (Homo sapiens), sequence (P06280 whole entry, looked up): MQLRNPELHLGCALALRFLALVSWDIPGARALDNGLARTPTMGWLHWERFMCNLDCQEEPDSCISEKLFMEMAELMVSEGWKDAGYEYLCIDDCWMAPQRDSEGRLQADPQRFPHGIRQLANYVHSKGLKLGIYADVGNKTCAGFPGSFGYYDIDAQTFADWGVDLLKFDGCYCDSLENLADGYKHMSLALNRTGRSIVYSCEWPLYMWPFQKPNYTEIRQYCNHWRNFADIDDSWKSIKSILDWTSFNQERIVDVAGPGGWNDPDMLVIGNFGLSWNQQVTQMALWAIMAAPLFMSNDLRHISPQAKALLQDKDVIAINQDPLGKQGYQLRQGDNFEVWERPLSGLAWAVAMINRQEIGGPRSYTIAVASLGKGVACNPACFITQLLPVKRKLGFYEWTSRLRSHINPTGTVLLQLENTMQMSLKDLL
Outline: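 Steps: enzyme (2 nM final), then compound across 0.7 nM to 77 uM, then 80 uM fluorogenic galactopyranoside substrate; incubate 20 min at room temperature; quench at pH 10; measure fluorescence at 365/440 nm.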

[12] = biological target: alpha-glucosidase (Oryza sativa, rice) (UniProt Q653V4); experiment: Counterscreen for Glucocerebrosidase Inhibitors: qHTS Assay for Rice alpha-Glucosidase at pH 5.0 (AID 997);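 note: 0% = full activity with enzyme and -100% = basal without enzyme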
Outline: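 Endpoint fluorogenic assay at pH 5.0: compounds (0.7 nM to 77 uM) titrated against 4 nM rice enzyme and 400 uM 4-MU-alpha-glucoside for 20 min at room temperature; NaOH/glycine stop, read ex 365/em 440 nm, Hill-fitted AC50.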

[13] = biological target: Alpha-galactosidase (Coffea arabica) (UniProt Q42656); experiment: Counterscreen for Glucocerebrosidase Inhibitors: qHTS Assay for Coffee Bean alpha-Galactosidase at pH 5.9 (AID 998);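 note: plate controls were uninhibited enzyme for no effect and no-enzyme basal signal for full effect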
Outline: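 Enzyme 2 nM + cpd (0.7 nM–77 uM titration) + 4-MU-alpha-Gal 80 uM, pH 5.9 citrate/Tween-20, RT 20 min, NaOH/glycine stop pH 10, fluor 365/440. Normalized to no-enzyme and full-activity controls; Hill-fit AC50.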

[14] = biological target: DNA dC->dU-editing enzyme APOBEC-3G (Homo sapiens) (UniProt Q9HC16); experiment: qHTS for inhibitors of Vif-A3G interactions: Validation (AID 588379); note: 0% is about no effect
DNA dC->dU-editing enzyme APOBEC-3G (Homo sapiens), sequence (Q9HC16 whole entry, looked up): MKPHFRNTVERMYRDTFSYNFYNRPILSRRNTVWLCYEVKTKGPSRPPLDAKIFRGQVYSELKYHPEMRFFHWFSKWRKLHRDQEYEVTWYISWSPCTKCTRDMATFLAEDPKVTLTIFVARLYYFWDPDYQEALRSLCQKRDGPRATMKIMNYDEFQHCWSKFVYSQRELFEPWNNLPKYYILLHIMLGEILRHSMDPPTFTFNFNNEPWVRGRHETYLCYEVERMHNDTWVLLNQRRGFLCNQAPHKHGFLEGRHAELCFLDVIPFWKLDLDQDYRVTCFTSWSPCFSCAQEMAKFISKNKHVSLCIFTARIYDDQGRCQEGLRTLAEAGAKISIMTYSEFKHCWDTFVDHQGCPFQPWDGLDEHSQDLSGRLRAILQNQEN
Outline: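 Yellow fluorescence (Ex 488, Em 500-530) of Vif-coexpressing HeLa A3G-eYFP cells, scanned by Acumen cytometer, reports blocked A3G degradation. Cells plated at 700/well overnight at 37 deg C before compound addition, then a further overnight compound incubation at 37 deg C.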

CCCCN1C(=O)/C(=C\c2ccco2)C(=O)N(CCc2ccccc2)C1=O
inactive: Potency [1] | Potency [2] | Potency [3] | outcome [4] | Potency [5]

Cc1oc(-c2ccccc2)nc1CN1C(=O)CN=C(c2ccccc2)c2ccccc21
inactive: Potency [1] | activation [2] 7.27% [at 17.1 µM, percent relative to cAMP agonist control] | activity change, negative = inhibition [4] -7.89% [at 30.8 µM] | activation [5] 28.8% [at 30.8 µM]

COc1cccc(C(c2nnnn2C2CCCCC2)N2CCC3(CC2)C(=O)NCN3c2ccccc2)c1OC (centres undefined)
inactive: Potency [1] | Potency [2] | outcome [4]

CCC(C)c1ccc(N2C(=O)NC(=O)/C(=C/c3cccn3CCOc3ccc(C)cc3)C2=O)cc1 (centres undefined)
inactive: Potency [1] | Potency [2] | Potency [3] | Potency [5]

COc1ccc(-n2nnnc2C(c2ccccc2OC(F)(F)F)N2CCC(n3c(=O)[nH]c4ccccc43)CC2)cc1 (centres undefined)
inactive: Potency [1] | activation [2] 2.83% [at 17.1 µM, percent relative to cAMP agonist control] | activity change, negative = inhibition [3] -5.88% [at 12.7 µM] | activation [5] 2.08% [at 30.8 µM]

COP(=O)(/C=C(\Cl)c1ccccc1)/C=C(\Cl)c1ccccc1
inactive: Potency [1] | Potency [2] | Potency [3] | outcome [4] | Potency [5]

CCCCCCC(C)(C)c1ccc([C@@H]2C[C@H](O)CC[C@@H]2CCCO)c(O)c1
active: Potency [3] 35 µM
inactive: Potency [6] > 46 µM | outcome [7] | Potency [8] | Potency [9] | outcome [10] | outcome [11] | outcome [12] | outcome [13] | outcome [14] | Potency [1] | Potency [2]

CCn1nc(/C=C/c2ccccc2)nc2c(=O)n(C)c(=O)nc1-2
inactive: Potency [1] | Potency [2] | outcome [4] | Potency [5]

COc1ccc(C2C=C(C)Oc3c2c(=O)oc2ccccc32)cc1OC (centres undefined)
inactive: Potency [1] | outcome [4]
active: Potency [3] 30.1 µM

COCCNC(=O)c1c(N)n(CCC(C)C)c2nc3ccccc3nc12
inactive: Potency [1] | activation [2] 10.8% [at 17.1 µM, percent relative to cAMP agonist control] | activity change, negative = inhibition [3] -8.1% [at 12.7 µM] | activity change, negative = inhibition [4] -2.48% [at 30.8 µM] | activation [5] 26.5% [at 30.8 µM]

CC(=O)C1C2c3ccccc3OC1(C)N=c1s/c(=C/c3cn(C)nc3C)c(=O)n12 (centres undefined)
inactive: Potency [1] | Potency [2] | Potency [3] | outcome [4] | Potency [5]
